Laboratory results from PubChem BioAssay (Tox21).
Records with an inconclusive call do not appear. Active and inactive are the calls of the source. The call rests on the fitted dose curve.

Assay: qHTS assay to identify small molecule agonists of the NFkB signaling pathway - cell viability counter screen (AID 1159515); further: nearly all actives have a fitted effect of over 55% in size
Settings: NFkB-bla ME-180 viability, CellTiter-Glo luminescence, 5 h; series mostly up to 61 µM
Description: National Center for Advancing Translational Sciences [NCATS]
NIH Chemical Genomics Center [NCGC]
U.S. Environmental Protection Agency [EPA]
National Institutes of Environmental Health Sciences [NIEHS]
National Toxicology Program [NTP]
U.S. Food and Drug Administration [FDA]
Transcription factors and their stimulated target gene expression play pivotal roles across many cellular processes including responses to environmental stimuli. Proper regulation of associated pathways is critical to maintain cell health and function. Constitutive activation of transcription factor pathways has been implicated in tumors as it may block cellular functions such as apoptosis and lead to invasion and metastasis. One important transcription factor that stimulates gene expression in response to cytokines, UV radiation, and other stimuli is nuclear factor-kappa B (NFkB). To measure activation of the NFkB pathway, the CellSensor NFkB-bla ME-180 cell line (Life Technologies, Carlsbad, CA) that stably expresses beta-lactamase reporter gene under the regulation of a NF-kB response element was used. This assay allows measurement of the NFkB pathway activity induced by compounds in a ME-180 cell line. This system quantitates NF-kB activity using a FRET-based assay system where beta-lactamase expression disrupts FRET, allowing for fluorescent measurement of activity. This cell line has been used to screen the Tox21 10K compound library and to identify compounds that induce the NFkB pathway activity. The cytotoxicity of the Tox21 compound library against the NFkB-bla ME-180 cell line was tested in parallel by measuring cell viability using the CellTiter-Glo assay in the same wells.
Tox21 Assay Protocol Summary:
NFkB-bla ME-180 cells were dispensed at 2,000 cells/6 uL of assay medium per well into black wall/clear-bottom 1536-well plates using a Multidrop Combi (ThermoFisher Scientific, Waltham, MA) dispenser. After the assay plates were incubated at 37 C and 5% CO2 for an overnight, 23 nL of compounds dissolved in DMSO, positive controls or DMSO only was transferred to the assay plate by a Pintool station (Kalypsys, San Diego, CA). The assay plates were incubated at 37 C and 5% CO2 for 5 hr. One uL of LiveBLAzer B/G FRET substrate (Life Technologies) was added using a Flying Reagent Dispenser (Aurora Discovery, San Diego, CA) and the plates were incubated at room temperature for 1.5 hr. Fluorescence intensity (405 nm excitation, 460 nm and 530 nm emissions) was measured using an Envision plate reader (PerkinElmer, Shelton, CT). For cytotoxicity, 3 ul/well of CellTiter-Glo reagent was added into the assay plates using an FRD. After 30 min incubation at room temperature, the luminescence intensity was measured using a ViewLux plate reader (PerkinElmer).
In the case of C/C=C/c1ccc2c(c1)OCO2, the outcome was “inactive”.
In the case of Cc1cc(O)ccc1Cl, the outcome was “inactive”.
For O=[N+]([O-])c1cc([As](=O)(O)O)ccc1O, the outcome was “inactive”.
With CCCCC(CC)C(=O)Cl (stereo not given) the outcome was “inactive”.
With COP(=S)(OC)Oc1ccc(SC)c(C)c1 the outcome was “inactive”.
In the case of C=C(C)C(=O)OCC(CC)CCCC (stereo not given), the outcome was “inactive”.
With CNCC(O)c1ccc(O)cc1 (stereo not given) the outcome was “inactive”.
For CNC(=O)O/N=C/C(C)(C)S(C)=O (stereo not given), the outcome was “inactive”.
With CC[N+](=O)[O-] the outcome was “inactive”.
In the case of CC(=O)C1CCOC1=O (stereo not given), the outcome was “inactive”.
In the case of Cc1ccc(N=C=O)cc1N=C=O, the outcome was “inactive”.
For CN1C(=O)CCS(=O)(=O)C1c1ccc(Cl)cc1 (stereo not given), the outcome was “inactive”.
For O=P1(NCCCl)OCCCN1CCCl (stereo not given), the outcome was “inactive”.
With CN(C)CCC#N the outcome was “inactive”.
In the case of Cc1cccc(N)c1C, the outcome was “inactive”.
With O=C(O)Cc1ccccc1 the outcome was “inactive”.
In the case of Nc1cccc(Cl)c1, the outcome was “inactive”.
With CC(=O)/C=C/c1ccccc1 the outcome was “inactive”.
With CNC(=O)O/N=C/C(C)(C)SC the outcome was “inactive”.
With C[C@]12CC[C@H](O)CC1=CC[C@@H]1[C@@H]2CC[C@]2(C)C(=O)CC[C@@H]12 the outcome was “inactive”.
For CCSC(=O)N1CCCCCC1, the outcome was “inactive”.
In the case of CNC(=O)O/N=C(\SC)C(=O)N(C)C, the outcome was “inactive”.
In the case of O=C/C=C/c1ccccc1, the outcome was “inactive”.
For O=C(O)C1C(C(=O)O)C2(Cl)C(Cl)=C(Cl)C1(Cl)C2(Cl)Cl (stereo not given), the outcome was “inactive”.
For Nc1ccc([As](=O)(O)O)cc1, the outcome was “inactive”.
With Nc1ccc(N)cc1 the outcome was “inactive”.
For OCc1ccco1, the outcome was “inactive”.
For C=CC#N, the outcome was “inactive”.
With Cc1cccc(N)c1 the outcome was “inactive”.
For CCOC(=O)CC(SP(=O)(OC)OC)C(=O)OCC (stereo not given), the outcome was “inactive”.
With O=C(O)C(Br)Br the outcome was “inactive”.
For Sc1ccccc1, the outcome was “inactive”.
In the case of Cc1cc(Cl)ccc1OC(C)C(=O)O (stereo not given), the outcome was “inactive”.
With Clc1cnc(Oc2ccc(Oc3ncc(Cl)cc3Cl)cc2)c(Cl)c1 the outcome was “inactive”.
With CC12CC1(C)C(=O)N(c1cc(Cl)cc(Cl)c1)C2=O (stereo not given) the outcome was “inactive”.
In the case of O=C(O)c1cc(Oc2ccc(C(F)(F)F)cc2Cl)ccc1[N+](=O)[O-], the outcome was “inactive”.
In the case of O=C(O)CCCc1ccc(N(CCCl)CCCl)cc1, the outcome was “inactive”.
In the case of N#Cc1ccccn1, the outcome was “inactive”.
In the case of CNC(=O)Oc1cccc2ccccc12, the outcome was “inactive”.
For COS(=O)(=O)OC, the outcome was “inactive”.
